# Source: ChEMBL document CHEMBL5606460, “ASAP - DENV-2 NS2B-NS3 protease fluorescence single point” (2024)
# Screen size: about 2,000 compounds; about 110 (5.5%) showed an effect of 50% or more. The sample holds strong results, similar compounds and a random draw of the others, so the mix is not that of the screen.
# Target: Genome polyprotein (dengue virus type 2) (UniProt P29990)
# [1] = Thailand/16681/1984, Concentration 25.0 uM, Number of replicates 1.0
structure (smiles),measurement,setting,value
c1ccc2[nH]c(CN3CC[C@H](c4c[nH]c5ccccc45)C3)cc2c1,inhibition,"Thailand/16681/1984, Concentration 49.5 uM, Number of replicates 2.0, Standard deviation 0.7608740215940771 %",4.51%
same,inhibition,"Thailand/16681/1984, Concentration 99.01 uM, Number of replicates 2.0, Standard deviation 0.30587350380986955 %",4.39%
same,inhibition,"Thailand/16681/1984, Concentration 198.0 uM, Number of replicates 2.0, Standard deviation 0.6449469231287406 %",3.06%
Cc1c(Br)cnc(NC(=O)C2CCN(c3ccc(C=O)cc3)CC2)c1[N+](=O)[O-],inhibition,[1],13.3%
Cc1nn(Cc2nnc(C(C)C)o2)cc1C1CCNCC1,inhibition,"Thailand/16681/1984, Concentration 49.5 uM, Number of replicates 2.0, Standard deviation 1.2271984598057826 %",-1.09%
same,inhibition,"Thailand/16681/1984, Concentration 99.01 uM, Number of replicates 2.0, Standard deviation 0.3137269789739955 %",-1.28%
same,inhibition,"Thailand/16681/1984, Concentration 198.0 uM, Number of replicates 2.0, Standard deviation 0.585185347191749 %",-1.14%
O=Cc1ccc(N2CCC(C(=O)N3CCN(c4ncccn4)CC3)CC2)cc1,inhibition,[1],13.4%
O=C(NC[C@H]1CCOC1)c1cc(Cl)ccc1NS(=O)(=O)c1ccc(Oc2ccccc2Cl)cc1,inhibition,"Thailand/16681/1984, Concentration 49.5 uM, Number of replicates 2.0, Standard deviation 2.9570930238802475 %",78.1%
same,inhibition,"Thailand/16681/1984, Concentration 99.01 uM, Number of replicates 2.0, Standard deviation 0.09728436725720986 %",83.4%
same,inhibition,"Thailand/16681/1984, Concentration 198.0 uM, Number of replicates 2.0, Standard deviation 0.16101849440059574 %",79%
O=S(=O)(NC1CCCCC1)c1ccc(Oc2ccccc2Cl)cc1,inhibition,"Thailand/16681/1984, Concentration 49.5 uM, Number of replicates 2.0, Standard deviation 1.7919780415060578 %",0.164%
same,inhibition,"Thailand/16681/1984, Concentration 99.01 uM, Number of replicates 2.0, Standard deviation 2.26588512977007 %",2.51%
same,inhibition,"Thailand/16681/1984, Concentration 198.0 uM, Number of replicates 2.0, Standard deviation 2.2194744531827233 %",5.38%
O=C(N[C@H]1CCOC1)c1cc(Cl)ccc1NS(=O)(=O)c1ccc(Oc2ccccc2Cl)cc1,inhibition,"Thailand/16681/1984, Concentration 49.5 uM, Number of replicates 2.0, Standard deviation 0.8156312071794307 %",64.1%
same,inhibition,"Thailand/16681/1984, Concentration 99.01 uM, Number of replicates 2.0, Standard deviation 0.42939613872644544 %",63.6%
same,inhibition,"Thailand/16681/1984, Concentration 198.0 uM, Number of replicates 2.0, Standard deviation 0.707503298737338 %",53%
Cc1cc(CN)c2cccc(Cl)c2n1,inhibition,"Thailand/16681/1984, Concentration 49.95 uM, Number of replicates 2.0, Standard deviation 5.413623438036859 %",-7.74%
same,inhibition,"Thailand/16681/1984, Concentration 99.9 uM, Number of replicates 2.0, Standard deviation 5.696602605148216 %",-7.99%
CN(CCO[Si](C)(C)C(C)(C)C)C(=O)C1CCN(c2ccc(C=O)cc2)CC1,inhibition,[1],11.8%
Cc1cc(CO)c2cccc(Cc3cccc(NC(=O)C(=O)c4ccco4)c3)c2n1,inhibition,"Thailand/16681/1984, Concentration 49.95 uM, Number of replicates 2.0, Standard deviation 2.5499602835301056 %",-0.234%
same,inhibition,"Thailand/16681/1984, Concentration 99.9 uM, Number of replicates 2.0, Standard deviation 0.7837509937910023 %",-0.946%
Cc1cc(C(=O)N2CCN(C(=O)c3cc(C(C)(F)F)n[nH]3)CC2)cc2nn[nH]c12,inhibition,"Thailand/16681/1984, Concentration 49.5 uM, Number of replicates 2.0, Standard deviation 0.5040908488530289 %",1.22%
same,inhibition,"Thailand/16681/1984, Concentration 99.01 uM, Number of replicates 2.0, Standard deviation 0.07028947937337628 %",1.9%
same,inhibition,"Thailand/16681/1984, Concentration 198.0 uM, Number of replicates 2.0, Standard deviation 0.7181064342983147 %",2.65%
O=Cc1ccc(N2CCC(C(=O)N[C@@H](CCO)c3ccccc3F)CC2)cc1,inhibition,[1],11.4%
CNC(=O)[C@H]1CN(S(=O)(=O)c2ccc(Oc3ccccc3Cl)cc2)CCO1,inhibition,"Thailand/16681/1984, Concentration 49.5 uM, Number of replicates 2.0, Standard deviation 0.2669928674711758 %",-4.8%
same,inhibition,"Thailand/16681/1984, Concentration 99.01 uM, Number of replicates 2.0, Standard deviation 0.624095865646037 %",-4.22%
same,inhibition,"Thailand/16681/1984, Concentration 198.0 uM, Number of replicates 2.0, Standard deviation 0.6183745152543801 %",-5.47%
Nc1cccc2c(Cl)ccnc12,inhibition,"Thailand/16681/1984, Concentration 49.95 uM, Number of replicates 2.0, Standard deviation 9.3539447807875 %",25.3%
same,inhibition,"Thailand/16681/1984, Concentration 99.9 uM, Number of replicates 2.0, Standard deviation 4.02175613474424 %",68.2%
Nc1ccc(Cl)c2cccnc12,inhibition,"Thailand/16681/1984, Concentration 49.95 uM, Number of replicates 2.0, Standard deviation 3.8383177085719704 %",-6.59%
same,inhibition,"Thailand/16681/1984, Concentration 99.9 uM, Number of replicates 2.0, Standard deviation 5.003138959022175 %",-3.71%
Nc1ccnc2c(Cl)cccc12,inhibition,"Thailand/16681/1984, Concentration 49.95 uM, Number of replicates 2.0, Standard deviation 2.736837302484984 %",-9.22%
same,inhibition,"Thailand/16681/1984, Concentration 99.9 uM, Number of replicates 2.0, Standard deviation 4.13445849353631 %",-8.19%
CNC(=O)c1cc(Cl)ccc1NS(=O)(=O)c1ccc(C(=O)N(C)C)cc1,inhibition,"Thailand/16681/1984, Concentration 49.5 uM, Number of replicates 2.0, Standard deviation 0.43931539952348436 %",-0.006%
same,inhibition,"Thailand/16681/1984, Concentration 99.01 uM, Number of replicates 2.0, Standard deviation 1.0448066347124485 %",1.16%
same,inhibition,"Thailand/16681/1984, Concentration 198.0 uM, Number of replicates 2.0, Standard deviation 2.436767925477247 %",5.4%
O=Cc1ccc(N2CCC(C(=O)N3CCN(c4ccc(F)cc4F)CC3)CC2)cc1,inhibition,[1],11.4%
CNC(=O)C[C@H]1CCCCN1S(=O)(=O)c1ccc(Oc2ccccc2Cl)cc1,inhibition,"Thailand/16681/1984, Concentration 49.5 uM, Number of replicates 2.0, Standard deviation 0.6403061336392061 %",-1.92%
same,inhibition,"Thailand/16681/1984, Concentration 99.01 uM, Number of replicates 2.0, Standard deviation 0.5926288072768489 %",-0.478%
same,inhibition,"Thailand/16681/1984, Concentration 198.0 uM, Number of replicates 2.0, Standard deviation 0.4290957159902598 %",1.47%
CNC(=O)C[C@H]1CCCN1S(=O)(=O)c1ccc(Oc2ccccc2Cl)cc1,inhibition,"Thailand/16681/1984, Concentration 49.5 uM, Number of replicates 2.0, Standard deviation 0.32757728686835763 %",-0.145%
same,inhibition,"Thailand/16681/1984, Concentration 99.01 uM, Number of replicates 2.0, Standard deviation 1.5700018436077314 %",1.46%
same,inhibition,"Thailand/16681/1984, Concentration 198.0 uM, Number of replicates 2.0, Standard deviation 0.26515981673573996 %",3.55%
O=C(c1cc(Cl)ccc1NS(=O)(=O)c1ccc(Oc2ccccc2Cl)cc1)N1CC[C@H](CO)C1,inhibition,"Thailand/16681/1984, Concentration 49.5 uM, Number of replicates 2.0, Standard deviation 1.1631525408138252 %",2.87%
same,inhibition,"Thailand/16681/1984, Concentration 99.01 uM, Number of replicates 2.0, Standard deviation 1.2459174873464263 %",43.6%
same,inhibition,"Thailand/16681/1984, Concentration 198.0 uM, Number of replicates 2.0, Standard deviation 0.07742612093802895 %",97.8%
CNC(=O)[C@H]1CCCN(S(=O)(=O)c2ccc(Oc3ccccc3Cl)cc2)C1,inhibition,"Thailand/16681/1984, Concentration 49.5 uM, Number of replicates 2.0, Standard deviation 1.3425926640552597 %",-1.55%
same,inhibition,"Thailand/16681/1984, Concentration 99.01 uM, Number of replicates 2.0, Standard deviation 1.1232771440198652 %",0.94%
same,inhibition,"Thailand/16681/1984, Concentration 198.0 uM, Number of replicates 2.0, Standard deviation 1.8999403128335026 %",2.72%
CC[C@H]1CCN(C(=O)c2cc(Cl)ccc2NS(=O)(=O)c2ccc(Oc3ccccc3Cl)cc2)C1,inhibition,"Thailand/16681/1984, Concentration 49.5 uM, Number of replicates 2.0, Standard deviation 0.47789805764320614 %",46.7%
same,inhibition,"Thailand/16681/1984, Concentration 99.01 uM, Number of replicates 2.0, Standard deviation 0.11836183761011393 %",61.8%
same,inhibition,"Thailand/16681/1984, Concentration 198.0 uM, Number of replicates 2.0, Standard deviation 0.034704726588234404 %",73.4%
CNC(=O)[C@H]1CCN(S(=O)(=O)c2ccc(Oc3ccccc3Cl)cc2)C1,inhibition,"Thailand/16681/1984, Concentration 49.5 uM, Number of replicates 2.0, Standard deviation 0.2326651022960228 %",-2.7%
same,inhibition,"Thailand/16681/1984, Concentration 99.01 uM, Number of replicates 2.0, Standard deviation 1.0727392899756494 %",-1.81%
same,inhibition,"Thailand/16681/1984, Concentration 198.0 uM, Number of replicates 2.0, Standard deviation 0.8124211767562954 %",0.204%
O=C(c1cc(Cl)ccc1NS(=O)(=O)c1ccc(Oc2ccccc2Cl)cc1)N1CCC[C@@H]1CO,inhibition,"Thailand/16681/1984, Concentration 49.5 uM, Number of replicates 2.0, Standard deviation 0.383564644131335 %",17.2%
same,inhibition,"Thailand/16681/1984, Concentration 99.01 uM, Number of replicates 2.0, Standard deviation 0.18466388793957156 %",85.5%
same,inhibition,"Thailand/16681/1984, Concentration 198.0 uM, Number of replicates 2.0, Standard deviation 0.022248141217142654 %",93.6%
O=Cc1ccc(N2CCC(C(=O)Nc3c(F)cc(F)cc3[N+](=O)[O-])CC2)cc1,inhibition,[1],15.2%
Cc1cc(C(N)=O)c2cccc(Cl)c2n1,inhibition,"Thailand/16681/1984, Concentration 49.95 uM, Number of replicates 2.0, Standard deviation 7.126306314460823 %",-2.36%
same,inhibition,"Thailand/16681/1984, Concentration 99.9 uM, Number of replicates 2.0, Standard deviation 6.288884680839078 %",0.295%
O=Cc1ccc(N2CCC(C(=O)N3CCN(C(=O)OCc4ccccc4)CC3)CC2)cc1,inhibition,[1],11.5%
